Laboratory results reported in PubChem BioAssay (NCATS).
A number with no mark means an inactive call. Records with an inconclusive call do not appear. Entries that show only a call come without a potency. The source made the active and inactive calls. Unless noted, calls come from the whole dose curve; as a rule, active = well fitted curve in the direction sought with a large enough effect; inconclusive = small, poorly fitted or top-dose-only effect, or another doubt; inactive = no such curve, though single readings can be large; an effect the other way counts as inactive or inconclusive.

How the values were obtained:
[1] = Viability counterscreen for antagonist of constitutive androstane receptor (CAR) against the NCATS DSHEA and TCM libraries (AID 1794837);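 note: compound exposure lasted 24 h before viability reading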
Summary of the method: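 Viability was measured by CellTiter-Fluor fluorescence (405/540 nm, 1 hr) in HepG2-CYP2B6-hCAR cells. Cells were co-treated 24 hr with 48 uM CITCO (final), antagonist mode, and test substances.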

[2] = Viability counterscreen for agonist of constitutive androstane receptor (CAR) against the NCATS DSHEA and TCM libraries (AID 1794838)
Summary of the method: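 Cell viability, from CellTiter-Fluor fluorescence (405/540 nm), was scored after a 24 h, 37C exposure of HepG2 cells carrying CYP2B6 reporter and hCAR to test substances in presence of 0.75 uM PK11195.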

[3] = molecular target: Nuclear receptor subfamily 1 group I member 3 (Homo sapiens) (UniProt Q14994); assay: Primary qHTS for agonist of constitutive androstane receptor (CAR) against the NCATS DSHEA and TCM libraries (AID 1794839); note: potency is the fitted concentration of half-maximal effect
Nuclear receptor subfamily 1 group I member 3 (Homo sapiens), sequence (Q14994 whole entry, looked up): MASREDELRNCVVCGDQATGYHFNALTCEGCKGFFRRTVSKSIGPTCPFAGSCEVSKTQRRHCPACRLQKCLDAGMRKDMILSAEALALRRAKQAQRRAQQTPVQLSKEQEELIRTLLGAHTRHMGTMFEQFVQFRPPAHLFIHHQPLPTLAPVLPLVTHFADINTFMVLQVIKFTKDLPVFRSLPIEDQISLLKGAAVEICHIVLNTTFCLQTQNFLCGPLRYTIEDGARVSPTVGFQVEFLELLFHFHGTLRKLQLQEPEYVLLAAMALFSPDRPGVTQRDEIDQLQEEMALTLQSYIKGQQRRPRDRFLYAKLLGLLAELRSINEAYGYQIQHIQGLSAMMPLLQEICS
Summary of the method: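 Agonist mode in presence of hCAR antagonist PK11195 (0.75 µM final): test substances, 24 h, 37 °C, on HepG2-CYP2B6-hCAR cells. Same-well readouts: fluorescence viability, then ONE-Glo luminescence; CITCO as reference agonist.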

[4] = HepG2 viability counterscreen (readout 2: ATP content) against the NCATS DSHEA and TCM libraries (AID 1794840);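 note: HepG2 cells exposed to substances for about 24 h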
Summary of the method: (§1)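 Readout 1: cellular protease activity, GF-AFC substrate (25 uM final, 30 min, fluorescence 380/510 nm). Readout 2: ATP content by CellTiter-Glo luminescence after 30 min at RT. Both follow ~24 h exposure of HepG2 cells (1,000/well) to substances.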

[5] = HepG2 viability counterscreen (readout 1: protease activity) against the NCATS DSHEA and TCM libraries (AID 1794841);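 note: cells exposed to compounds for about 24 h before the protease read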
Summary of the method: as §1

[6] = molecular target: Cytochrome P450 2D6 (Homo sapiens) (UniProt P10635); assay: qHTS for inhibitors of CYP2D6 against the NCATS DSHEA and TCM libraries (AID 1919972)
Cytochrome P450 2D6 (Homo sapiens), sequence (P10635 whole entry, looked up): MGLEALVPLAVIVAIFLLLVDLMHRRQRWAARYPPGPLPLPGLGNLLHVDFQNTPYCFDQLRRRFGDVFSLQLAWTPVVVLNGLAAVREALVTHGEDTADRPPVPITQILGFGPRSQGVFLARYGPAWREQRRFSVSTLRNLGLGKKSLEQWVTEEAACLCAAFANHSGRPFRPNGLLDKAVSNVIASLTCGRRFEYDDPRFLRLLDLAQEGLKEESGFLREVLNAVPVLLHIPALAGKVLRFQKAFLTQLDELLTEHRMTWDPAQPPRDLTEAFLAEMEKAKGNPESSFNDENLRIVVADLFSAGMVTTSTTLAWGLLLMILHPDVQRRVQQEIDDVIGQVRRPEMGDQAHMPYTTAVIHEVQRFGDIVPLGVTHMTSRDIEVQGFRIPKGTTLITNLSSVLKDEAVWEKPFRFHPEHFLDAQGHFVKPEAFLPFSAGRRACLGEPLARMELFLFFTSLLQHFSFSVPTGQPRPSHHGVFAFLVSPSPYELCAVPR
Summary of the method: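 Luminescent P450-Glo read-out of CYP2D6 turnover of a luciferin substrate after NADPH-driven reaction of 30-45 min at room temperature. Compounds were first preincubated 15 min with enzyme at titrated concentrations; quinidine was the intraplate control.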

[7] = molecular target: Cytochrome P450 2C19 (Homo sapiens) (UniProt P33261); assay: qHTS for inhibitors of CYP2C19 against the NCATS DSHEA and TCM libraries (AID 1919974);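 note: luminescence from luciferin released by CYP2C19 oxidation of a pro-luciferin substrate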; note: potency is the fitted concentration of half-maximal effect
Cytochrome P450 2C19 (Homo sapiens), sequence (P33261 whole entry, looked up, canonical isoform): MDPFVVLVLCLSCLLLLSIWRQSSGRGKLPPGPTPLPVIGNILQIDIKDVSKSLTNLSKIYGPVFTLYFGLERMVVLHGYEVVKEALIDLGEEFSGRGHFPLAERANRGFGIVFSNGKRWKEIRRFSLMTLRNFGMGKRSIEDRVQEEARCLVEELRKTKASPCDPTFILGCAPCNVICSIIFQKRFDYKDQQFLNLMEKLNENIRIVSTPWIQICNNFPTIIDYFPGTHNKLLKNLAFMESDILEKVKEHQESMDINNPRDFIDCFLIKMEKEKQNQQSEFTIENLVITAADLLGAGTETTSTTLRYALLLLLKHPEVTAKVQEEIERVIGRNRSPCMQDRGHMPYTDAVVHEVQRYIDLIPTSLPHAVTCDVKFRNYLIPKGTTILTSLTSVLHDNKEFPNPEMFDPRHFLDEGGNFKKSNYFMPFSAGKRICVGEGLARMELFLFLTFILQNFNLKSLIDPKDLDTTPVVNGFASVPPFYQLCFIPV
Summary of the method: (§2)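 Read-out is luminescence after P450-Glo detection (30 min, RT). Before that: 15 min compound–enzyme preincubation, then 30-45 min reaction with 1x NADPH regeneration solution, substrate concentration isoform-specific.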

[8] = KB-3-1 P-gp reporter qHTS against the NCATS DSHEA and TCM libraries (AID 1919975)
Summary of the method: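 Cell viability by CellTiter-Glo luminescence following ~72 h compound exposure (concentration-response). Uses parental, non-P-gp-overexpressing KB-3-1 line, 500 cells/well in DMEM/10% FBS, attached ~4 h before dosing.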

[9] = qHTS Counterscreen for compound interference against the NCATS DSHEA and TCM libraries (AID 1919978); conditions: firefly luciferase detection reagent interference, luminescence;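 note: compounds preincubated with 1 µM D-luciferin or buffer before detection reagent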
Summary of the method: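 With 1 uM D-luciferin or phosphate buffer only, compounds at final 19.5 nM–39.8 uM were incubated for 15 min at room temperature. Luciferase detection reagent was then added, and luminescence was measured after a further 30 min at room temperature.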

[10] = Dual reporter qHTS for agonist of Pregnane X Receptor (hPXR) against the NCATS DSHEA and TCM libraries: Fluorescence readout (AID 1920058)
Summary of the method: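 HepG2 hPXR-Luc, 2000 cells/well, 5 h attach; cpds ~24 h, 37 °C/5% CO2; CellTiter-Fluor 1 h; fluor. Ex/Em 405/540 nm = viability.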

[11] = molecular target: Nuclear receptor subfamily 1 group I member 2 (Homo sapiens) (UniProt O75469); assay: Dual reporter qHTS for agonist of Pregnane X Receptor (hPXR) against the NCATS DSHEA and TCM libraries: Luminescence readout (AID 1920059)
Nuclear receptor subfamily 1 group I member 2 (Homo sapiens), sequence (O75469 whole entry, looked up): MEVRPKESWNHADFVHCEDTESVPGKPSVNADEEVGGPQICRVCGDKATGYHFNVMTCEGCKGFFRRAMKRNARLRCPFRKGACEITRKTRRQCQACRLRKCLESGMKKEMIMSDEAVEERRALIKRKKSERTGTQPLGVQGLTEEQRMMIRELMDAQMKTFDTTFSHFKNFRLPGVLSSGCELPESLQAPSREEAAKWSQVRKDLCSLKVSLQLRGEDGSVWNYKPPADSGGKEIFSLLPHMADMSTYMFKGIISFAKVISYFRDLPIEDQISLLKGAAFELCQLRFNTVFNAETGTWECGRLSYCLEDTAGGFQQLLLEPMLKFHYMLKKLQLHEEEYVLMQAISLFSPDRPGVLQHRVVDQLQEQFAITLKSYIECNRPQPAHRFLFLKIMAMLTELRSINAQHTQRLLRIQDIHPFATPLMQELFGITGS
Summary of the method: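 hPXR-LucHepG2 cells in phenol red-free DMEM with 5% charcoal-stripped FBS, 2000 cells/well, attached 5 h, then exposed 24 h at 37C to compounds; rifampicin as positive agonist control (2.8 nM–92 uM). Luciferase luminescence read.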

[12] = molecular target: Nuclear receptor subfamily 1 group I member 2 (Homo sapiens) (UniProt O75469); assay: Dual reporter qHTS for antagonist of Pregnane X Receptor (hPXR) against the NCATS DSHEA and TCM libraries: Luminescence Readout (AID 1920060);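 note: HepG2 cells carrying hPXR luciferase reporter stimulated with rifampicin at 2 µM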
Summary of the method: (§3)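 Antagonist mode: rifampicin 2 uM final co-added with compounds to hPXR-LucHepG2 cells for 24 h at 37C. Viability by CellTiter-Fluor, Ex/Em 405/540 nm, 1 h; reporter by ONE-Glo luminescence.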

[13] = Dual reporter qHTS for antagonist of Pregnane X Receptor (hPXR) against the NCATS DSHEA and TCM libraries: Fluorescence Readout (AID 1920061)
Summary of the method: as §3

[14] = molecular target: Cytochrome P450 2C9 (Homo sapiens) (UniProt P11712); assay: qHTS for inhibitors of CYP2C9 against the NCATS DSHEA and TCM libraries (AID 1919973); note: potency is the fitted concentration of half-maximal effect
Cytochrome P450 2C9 (Homo sapiens), sequence (P11712 whole entry, looked up): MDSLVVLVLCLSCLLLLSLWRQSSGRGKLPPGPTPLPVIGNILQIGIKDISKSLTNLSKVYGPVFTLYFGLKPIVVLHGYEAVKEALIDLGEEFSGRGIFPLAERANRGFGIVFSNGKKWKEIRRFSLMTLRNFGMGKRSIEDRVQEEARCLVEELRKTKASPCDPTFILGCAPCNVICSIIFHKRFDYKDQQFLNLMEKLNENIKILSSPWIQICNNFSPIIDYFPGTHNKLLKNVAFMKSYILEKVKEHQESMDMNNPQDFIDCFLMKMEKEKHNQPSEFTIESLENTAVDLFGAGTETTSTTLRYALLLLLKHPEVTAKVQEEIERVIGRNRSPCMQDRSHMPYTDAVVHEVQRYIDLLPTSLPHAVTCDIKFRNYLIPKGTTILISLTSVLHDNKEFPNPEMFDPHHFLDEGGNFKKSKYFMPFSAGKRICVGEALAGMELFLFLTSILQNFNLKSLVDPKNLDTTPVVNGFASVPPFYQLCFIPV
Summary of the method: as §2

[15] = molecular target: Mitogen-activated protein kinase 10 (Mus musculus) (UniProt Q61831); assay: JNK3 AlphaScreen Assay (AID 530; active = well fitted curve in either direction with a large enough effect, not every such curve was filed as active;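 note: kinase came from lysate of stimulated human HepG2 cells; signal reports phosphorylation of biotinylated GST-cJun 1-79 at Ser73 with 10 µM ATP; series mostly up to about 57 µM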)
Summary of the method: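 Inhibitors reduce antibody binding to phosphorylated biotin-cJun, lowering AlphaScreen luminescence. Lysates from HepG2 cells pre-activated by IL-1beta plus TNF-alpha supplied JNK3; compounds were titrated.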

[16] = molecular target: Cytochrome P450 1A2 (Homo sapiens) (UniProt P05177); assay: qHTS for inhibitors of CYPIA2 against the NCATS DSHEA and TCM libraries (AID 1919976); note: potency is the fitted concentration of half-maximal effect
Cytochrome P450 1A2 (Homo sapiens), sequence (P05177 whole entry, looked up): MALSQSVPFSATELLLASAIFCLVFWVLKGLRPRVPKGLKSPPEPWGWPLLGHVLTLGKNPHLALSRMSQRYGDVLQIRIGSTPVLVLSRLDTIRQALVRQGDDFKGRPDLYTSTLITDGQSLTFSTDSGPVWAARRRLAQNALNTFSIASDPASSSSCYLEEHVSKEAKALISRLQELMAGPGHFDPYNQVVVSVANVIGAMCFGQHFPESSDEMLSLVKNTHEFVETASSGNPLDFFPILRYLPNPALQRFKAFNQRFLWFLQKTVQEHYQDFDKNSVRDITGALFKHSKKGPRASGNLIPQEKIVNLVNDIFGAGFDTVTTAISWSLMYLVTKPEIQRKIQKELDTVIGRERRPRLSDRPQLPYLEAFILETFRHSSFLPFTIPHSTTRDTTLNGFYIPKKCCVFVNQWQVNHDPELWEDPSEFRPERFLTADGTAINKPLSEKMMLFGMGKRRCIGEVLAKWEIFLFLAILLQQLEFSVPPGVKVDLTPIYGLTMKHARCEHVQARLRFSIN
Summary of the method: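 CYP1A2 + luciferin substrate, 100 mM KPO4-type buffer; cmpd 15 min RT; 1x NADPH regen, 30-45 min RT dark; detection reagent 30 min RT; luminescence. Minus-enzyme wells as background; furafylline intraplate control.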

[17] = molecular target: Cytochrome P450 3A4 (Homo sapiens) (UniProt P08684); assay: qHTS for inhibitors of CYP3A4 against the NCATS DSHEA and TCM libraries (AID 1919971);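 note: inhibition lowers luminescence from luciferin made by CYP3A4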
Cytochrome P450 3A4 (Homo sapiens), sequence (P08684 whole entry, looked up): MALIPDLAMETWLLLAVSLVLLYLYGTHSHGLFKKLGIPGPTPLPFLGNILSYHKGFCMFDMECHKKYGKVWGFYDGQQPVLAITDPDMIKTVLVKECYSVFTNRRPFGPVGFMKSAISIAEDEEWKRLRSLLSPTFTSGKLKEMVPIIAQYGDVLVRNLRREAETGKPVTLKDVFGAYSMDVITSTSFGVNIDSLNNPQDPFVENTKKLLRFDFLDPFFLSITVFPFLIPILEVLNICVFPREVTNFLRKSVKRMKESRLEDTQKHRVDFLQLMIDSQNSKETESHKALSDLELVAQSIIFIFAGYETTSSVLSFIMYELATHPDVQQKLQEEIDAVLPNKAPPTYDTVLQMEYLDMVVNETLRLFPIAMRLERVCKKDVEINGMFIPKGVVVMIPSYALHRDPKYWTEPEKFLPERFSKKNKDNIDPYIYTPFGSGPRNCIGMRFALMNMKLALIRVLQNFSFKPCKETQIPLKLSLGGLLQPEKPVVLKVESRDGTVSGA
Summary of the method: as §2

| Structure (SMILES) | outcome [1] | outcome [2] | Potency [3] | outcome [4] | outcome [5] | Potency [6] | Potency [7] | outcome [8] | max response [9] [%] | outcome [10] | Potency [11] | outcome [12] | outcome [13] | Potency [14] | Potency [15] | Potency [16] | Potency [17] |
| --- | --- | --- | --- | --- | --- | --- | --- | --- | --- | --- | --- | --- | --- | --- | --- | --- | --- |
| C=C1CC/C=C(/C)CC[C@@H]2[C@@H]1CC2(C)C | inactive | inactive | 7.08 µM (active) | inactive | inactive | inactive | 3.55 µM (active) | inactive | 1.11 | inactive | inactive | inactive | inactive | – | – | – | – |
| CCCCCCCCCCCCCC(=O)O | inactive | inactive | inactive | inactive | inactive | inactive | inactive | inactive | -1.78 | inactive | inactive | inactive | inactive | – | – | – | – |
| O=C(O[C@@H]1Cc2c(O)cc(O)cc2O[C@@H]1c1ccc(O)c(O)c1)c1cc(O)c(O)c(O)c1 | inactive | inactive | inactive | inactive | inactive | – | – | inactive | 2.25 | inactive | inactive | inactive | inactive | 12.6 µM (active) | – | – | – |
| CC(C)=CCC[C@](C)(O[C@@H]1O[C@H](CO)[C@@H](O)[C@H](O)[C@H]1O)[C@H]1CC[C@]2(C)[C@@H]1[C@H](O)C[C@@H]1[C@@]3(C)CC[C@H](O[C@@H]4O[C@H](CO)[C@@H](O)[C@H](O)[C@H]4O[C@@H]4O[C@H](CO)[C@@H](O)[C@H](O)[C@H]4O)C(C)(C)[C@@H]3CC[C@]12C | inactive | inactive | inactive | inactive | inactive | – | inactive | inactive | 4.23 | inactive | inactive | inactive | inactive | inactive | – | – | – |
| CCCCCCCC/C=C/CCCCCCCCCC(=O)O | inactive | inactive | inactive | inactive | – | inactive | inactive | inactive | -1.3 | inactive | inactive | inactive | inactive | – | – | – | – |
| O=C(O)CC(O)(C(=O)O)C(O)C(=O)O (stereo unspecified) | inactive | inactive | inactive | inactive | inactive | inactive | inactive | inactive | 1.8 | inactive | inactive | inactive | inactive | inactive | – | – | – |
| COc1cc(/C=C/c2ccccc2)oc(=O)c1 | inactive | inactive | 12.6 µM (active) | inactive | inactive | inactive | – | inactive | 2.93 | inactive | – | inactive | inactive | inactive | inactive | 7.08 µM (active) | – |
| CCCCCCCCCC=O | inactive | inactive | inactive | inactive | inactive | inactive | inactive | inactive | 0.0179 | inactive | inactive | inactive | inactive | inactive | – | inactive | – |
| COc1ccc(-c2coc3cc(O[C@@H]4O[C@H](CO)[C@@H](O)[C@H](O)[C@H]4O)ccc3c2=O)cc1 | inactive | inactive | 11.2 µM (active) | inactive | inactive | inactive | inactive | inactive | 3.05 | inactive | inactive | inactive | inactive | inactive | – | inactive | – |
| Oc1cc(O)c2c(c1)O[C@@H](c1cc(O)c(O)c(O)c1)[C@H](O)C2 | inactive | inactive | – | inactive | inactive | inactive | 3.55 µM (active) | inactive | -5.21 | inactive | – | inactive | inactive | – | – | – | inactive |
| C=C(C)C1CC=C(C)C(O)C1 (stereo unspecified) | inactive | inactive | inactive | – | inactive | inactive | – | inactive | 4.01 | inactive | inactive | inactive | inactive | inactive | inactive | – | – |
| CCCCCCCC/C=C\CCCCCCCCCCCCCC(=O)O | inactive | inactive | inactive | inactive | inactive | inactive | inactive | inactive | -2.19 | inactive | inactive | inactive | inactive | inactive | – | inactive | – |
| CCCCCC(=O)CC | inactive | inactive | inactive | inactive | inactive | inactive | inactive | inactive | -3.61 | inactive | inactive | inactive | inactive | inactive | – | inactive | – |
